# Data taken from PubChem BioAssay (EPA / NIEHS).
# Where “and” joins values, the source holds several entries; their conditions need not be identical. Equal entries are not always repeated. Records with an inconclusive call do not appear. A structure can be active in one record and inactive in another. Calls of active or inactive are those of the source. The calls were made as follows, unless noted: active = hit-call score of the fitted dose curve at least 0.9, where 1 is the maximum; inactive = score below 0.9.
# Assays:
# [1] = ATG_TGFb_CIS: Attagene CIS-FACTORIAL HepG2 Assay for human Transforming Growth Factor (TGF) (AID 2282967); details: HepG2 Attagene CIS TGFb reporter, mRNA transcription; actives raise or lower the signal
# How it was run: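 Transient MRTU transfection of HepG2 (FuGene 6). Dose 24 h. TriZol RNA, oligo(dT) RT, PCR, 6-FAM primer extension, HpaI cut, CE. Bidirectional fit, DMSO = baseline.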
# [2] = ATG_VDRE_CIS: Attagene CIS-FACTORIAL HepG2 Assay for human Vitamin D Receptor Element (VDRE) (AID 2282968); details: HepG2 VDRE cis-reporter transcription, actives raise or lower the signal
# How it was run: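 Transfected HepG2 reporter cells, chemical treatment 24 h. RNA isolated, cDNA amplified with reporter-specific primers, products analysed by capillary electrophoresis. Endpoint fitted in both directions versus DMSO.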
# [3] = molecular target: Steroid hormone receptor ERR1 (Homo sapiens) (UniProt P11474); experiment: ATG_ERRa_TRANS: Attagene TRANS-FACTORIAL HepG2 Assay for human Estrogen-Related Receptor alpha (ERRa) (AID 2282971; active = hit-call score of the fitted dose curve at least 0.9, where 1 is the maximum); details: HepG2 Attagene TRANS reporter, ERRa transactivation
# Sequence of Steroid hormone receptor ERR1 (Homo sapiens) (P11474 whole entry, looked up, the tested form may be a part): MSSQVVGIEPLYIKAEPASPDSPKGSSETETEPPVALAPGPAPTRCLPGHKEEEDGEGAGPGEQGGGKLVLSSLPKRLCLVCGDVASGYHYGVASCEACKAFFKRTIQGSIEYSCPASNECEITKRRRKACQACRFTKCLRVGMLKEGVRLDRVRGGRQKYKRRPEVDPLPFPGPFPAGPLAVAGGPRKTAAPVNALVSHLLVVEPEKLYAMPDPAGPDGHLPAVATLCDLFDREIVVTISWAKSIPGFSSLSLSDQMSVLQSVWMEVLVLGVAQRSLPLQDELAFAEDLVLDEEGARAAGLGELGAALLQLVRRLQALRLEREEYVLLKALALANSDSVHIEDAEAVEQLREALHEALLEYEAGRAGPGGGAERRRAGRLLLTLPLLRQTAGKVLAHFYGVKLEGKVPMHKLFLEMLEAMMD
# How it was run: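 Signal gain relative to DMSO for an ERRa-Gal4 chimeric receptor, read as reporter mRNA by RT-PCR/capillary electrophoresis. Human HepG2 liver cells, transient multiplex reporter transfection, 24 h chemical exposure.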
# [4] = molecular target: X-box-binding protein 1 (Homo sapiens) (UniProt P17861); experiment: ATG_Xbp1_CIS: Attagene CIS-FACTORIAL HepG2 Assay for human X-box Binding Protein 1 (XBP1) (AID 2282972); details: HepG2 XBP1 cis-element reporter, Attagene multiplex; actives raise or lower the signal
# Sequence of X-box-binding protein 1 (Homo sapiens) (P17861 whole entry, looked up): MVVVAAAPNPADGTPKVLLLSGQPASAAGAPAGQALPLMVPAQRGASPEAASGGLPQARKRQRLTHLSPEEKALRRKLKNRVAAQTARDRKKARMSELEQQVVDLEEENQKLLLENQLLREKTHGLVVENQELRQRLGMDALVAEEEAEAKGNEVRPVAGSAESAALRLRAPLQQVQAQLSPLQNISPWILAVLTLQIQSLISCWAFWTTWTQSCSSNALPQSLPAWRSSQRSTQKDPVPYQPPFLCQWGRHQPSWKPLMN
# How it was run: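 Human hepatoma HepG2, cis-element reporter system, 24 h treatment; mRNA quantified by RT-PCR/CE fluorescence; fit relative to DMSO.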
# [5] = ATG_M_19_TRANS: Attagene TRANS-FACTORIAL HepG2 Assay for M19 Transcription Factor (Internal Marker) (AID 2282974; active = hit-call score of the fitted dose curve at least 0.9, where 1 is the maximum); details: HepG2 Attagene TRANS-FACTORIAL M19 internal marker reporter
# How it was run: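 Reporter mRNA induction was measured in transfected HepG2 cells 24 h after dosing. Endpoint fitted upward relative to DMSO and serves as a background control within the multiplexed TRANS panel.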
# [6] = molecular target: Oxysterols receptor LXR-beta (Homo sapiens) (UniProt P55055); experiment: ATG_LXRb_TRANS: Attagene TRANS-FACTORIAL HepG2 Assay for human Liver X Receptor beta (LXRb) (AID 2282981; active = hit-call score of the fitted dose curve at least 0.9, where 1 is the maximum); details: HepG2 Attagene TRANS GAL4-LXRb reporter, mRNA
# Sequence of Oxysterols receptor LXR-beta (Homo sapiens) (P55055 whole entry, looked up, the tested form may be a part): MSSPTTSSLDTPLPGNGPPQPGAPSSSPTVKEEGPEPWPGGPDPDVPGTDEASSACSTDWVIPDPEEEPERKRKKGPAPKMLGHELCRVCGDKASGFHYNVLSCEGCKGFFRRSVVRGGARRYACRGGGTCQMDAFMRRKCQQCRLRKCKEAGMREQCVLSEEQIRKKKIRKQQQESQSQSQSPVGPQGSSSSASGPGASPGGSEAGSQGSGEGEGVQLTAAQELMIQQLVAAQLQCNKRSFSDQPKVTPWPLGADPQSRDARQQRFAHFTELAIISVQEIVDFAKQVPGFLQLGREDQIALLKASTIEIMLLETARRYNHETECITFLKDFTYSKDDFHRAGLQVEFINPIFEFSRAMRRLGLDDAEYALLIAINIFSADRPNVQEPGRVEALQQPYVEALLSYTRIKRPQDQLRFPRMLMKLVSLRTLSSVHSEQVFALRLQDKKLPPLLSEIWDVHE
# How it was run: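 Liver-derived HepG2 cells transfected with Gal4-responsive reporters were dosed for 24 h. Activation was scored as rise in reporter mRNA, by RT-PCR and capillary electrophoresis, above DMSO baseline.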
# [7] = molecular target: Oxysterols receptor LXR-alpha (Homo sapiens) (UniProt Q13133); experiment: ATG_LXRa_TRANS: Attagene TRANS-FACTORIAL HepG2 Assay for human Liver X Receptor alpha (LXRa) (AID 2282980; active = hit-call score of the fitted dose curve at least 0.9, where 1 is the maximum); details: HepG2 Attagene TRANS reporter, LXRa transactivation
# Sequence of Oxysterols receptor LXR-alpha (Homo sapiens) (Q13133 whole entry, looked up, the tested form may be a part): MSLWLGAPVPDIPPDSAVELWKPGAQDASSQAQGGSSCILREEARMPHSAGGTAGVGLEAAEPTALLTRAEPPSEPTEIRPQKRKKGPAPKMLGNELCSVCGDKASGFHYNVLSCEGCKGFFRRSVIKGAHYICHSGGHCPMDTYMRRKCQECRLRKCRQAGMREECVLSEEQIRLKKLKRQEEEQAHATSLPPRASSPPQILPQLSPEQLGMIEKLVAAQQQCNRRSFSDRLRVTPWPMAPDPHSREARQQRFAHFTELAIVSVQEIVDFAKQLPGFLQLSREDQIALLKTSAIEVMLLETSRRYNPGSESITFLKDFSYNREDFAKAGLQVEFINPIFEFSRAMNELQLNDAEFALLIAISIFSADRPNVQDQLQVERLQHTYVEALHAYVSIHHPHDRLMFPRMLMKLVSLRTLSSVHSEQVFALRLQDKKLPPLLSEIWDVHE
# How it was run: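 In this multiplexed TRANS system, compounds act on HepG2 cells carrying GAL4-UAS reporter units and a receptor-GAL4 fusion for 24 h. Induced reporter RNA is amplified, fluorescently labelled and sized by capillary electrophoresis, with DMSO as baseline.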
# [8] = molecular target: Bile acid receptor (Homo sapiens) (UniProt Q96RI1); experiment: ATG_FXR_TRANS: Attagene TRANS-FACTORIAL HepG2 Assay for Farnesoid X Receptor (FXR) (AID 2282979; active = hit-call score of the fitted dose curve at least 0.9, where 1 is the maximum;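 also: hits raise reporter mRNA above DMSO so AC50 marks FXR activation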); details: HepG2 Attagene TRANS FXR-GAL4 reporter transcription
# Sequence of Bile acid receptor (Homo sapiens) (Q96RI1 whole entry, looked up, the tested form may be a part): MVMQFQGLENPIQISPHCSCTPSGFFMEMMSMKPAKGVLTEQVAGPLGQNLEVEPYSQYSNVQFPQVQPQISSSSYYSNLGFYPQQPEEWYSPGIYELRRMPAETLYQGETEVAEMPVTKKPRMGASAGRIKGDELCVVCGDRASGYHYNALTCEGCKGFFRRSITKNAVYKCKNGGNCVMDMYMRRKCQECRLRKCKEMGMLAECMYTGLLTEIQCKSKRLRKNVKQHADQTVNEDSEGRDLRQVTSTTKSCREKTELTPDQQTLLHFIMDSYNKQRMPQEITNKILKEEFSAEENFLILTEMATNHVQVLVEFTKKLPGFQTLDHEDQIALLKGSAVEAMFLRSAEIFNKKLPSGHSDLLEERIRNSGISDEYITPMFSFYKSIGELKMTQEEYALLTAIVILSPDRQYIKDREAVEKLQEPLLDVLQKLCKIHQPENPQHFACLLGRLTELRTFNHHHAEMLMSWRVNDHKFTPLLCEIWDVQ
# How it was run: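 After 24 h chemical treatment of transfected HepG2 cells, GAL4-UAS reporter transcripts driven by an exogenous FXR-GAL4 fusion were measured by RT-PCR and capillary electrophoresis. Increases over DMSO were fitted.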
# [9] = ATG_GAL4_TRANS: Attagene TRANS-FACTORIAL HepG2 Assay for GAL4 (Internal Marker) (AID 2282976; active = hit-call score of the fitted dose curve at least 0.9, where 1 is the maximum); details: HepG2 Attagene TRANS GAL4 internal marker reporter
# How it was run: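 Liver HepG2 line bearing multiplexed GAL4-UAS reporter constructs; 24 h chemical treatment. Transcripts were quantified as fluorescent fragments on capillary electrophoresis after RT-PCR and HpaI cut, with activity fitted upward from DMSO.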
# [10] = molecular target: Glucocorticoid receptor (Homo sapiens) (UniProt P04150); experiment: ATG_GR_TRANS: Attagene TRANS-FACTORIAL HepG2 Assay for human Glucocorticoid Receptor (GR) (AID 2282978; active = hit-call score of the fitted dose curve at least 0.9, where 1 is the maximum;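 also: activators score as hits since higher reporter transcript over DMSO is fitted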); details: HepG2 Attagene TRANS GR reporter, mRNA transcription
# Sequence of Glucocorticoid receptor (Homo sapiens) (P04150 whole entry, looked up, the tested form may be a part): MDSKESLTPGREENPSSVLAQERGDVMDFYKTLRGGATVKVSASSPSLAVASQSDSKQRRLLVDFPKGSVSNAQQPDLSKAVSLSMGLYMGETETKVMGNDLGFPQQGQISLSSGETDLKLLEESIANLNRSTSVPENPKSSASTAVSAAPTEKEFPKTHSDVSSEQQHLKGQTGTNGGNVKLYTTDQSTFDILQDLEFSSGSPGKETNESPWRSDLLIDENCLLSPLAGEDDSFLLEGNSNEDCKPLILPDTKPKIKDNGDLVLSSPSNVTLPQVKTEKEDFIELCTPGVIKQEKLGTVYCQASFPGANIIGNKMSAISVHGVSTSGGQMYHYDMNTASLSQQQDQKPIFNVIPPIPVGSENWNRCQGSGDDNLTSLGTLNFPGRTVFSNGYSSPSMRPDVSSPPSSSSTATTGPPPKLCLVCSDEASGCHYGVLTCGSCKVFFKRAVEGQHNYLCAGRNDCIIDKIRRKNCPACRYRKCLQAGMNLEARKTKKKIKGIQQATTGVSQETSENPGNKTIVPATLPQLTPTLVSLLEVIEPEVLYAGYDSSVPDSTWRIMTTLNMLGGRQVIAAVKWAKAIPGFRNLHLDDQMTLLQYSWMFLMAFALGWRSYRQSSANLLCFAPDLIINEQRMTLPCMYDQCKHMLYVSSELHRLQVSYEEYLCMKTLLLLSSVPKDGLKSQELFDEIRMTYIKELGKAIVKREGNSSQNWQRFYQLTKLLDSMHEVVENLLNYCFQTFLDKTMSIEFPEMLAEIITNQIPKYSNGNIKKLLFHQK
# How it was run: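 Reporter transcript levels, detected by fluorescence after RT-PCR and capillary electrophoresis, served as the endpoint. HepG2 cells bearing transfected GAL4-UAS reporters responsive to NR-GAL4 chimeras were incubated with compound 24 h; DMSO defined baseline.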
smiles,measurement,setting,value
Nc1ccc(N=Nc2ccccc2)cc1,outcome,[1],inactive
same,AC50,[2],54 µM (active)
same,outcome,[3],inactive
same,AC50,[4],73.9 µM (active)
same,outcome,[5],inactive
same,outcome,[6],inactive
Cc1ccc(N)c(N)c1,outcome,[1],inactive
same,outcome,[2],inactive
same,outcome,[4],inactive
CC(C)(C)OOC(C)(C)CCC(C)(C)OOC(C)(C)C,outcome,[1],inactive
same,outcome,[2],inactive
same,outcome,[3],inactive
same,outcome,[4],inactive
same,outcome,[7],inactive
COC(=O)c1ccccc1N,outcome,[1],inactive
same,outcome,[2],inactive
same,outcome,[3],inactive
same,outcome,[4],inactive
same,outcome,[5],inactive
same,outcome,[7],inactive
CCNS(=O)(=O)C(F)(F)C(F)(F)C(F)(F)C(F)(F)C(F)(F)C(F)(F)C(F)(F)C(F)(F)F,AC50,[1],91.1 µM (active) and 44 µM (active) and 40.3 µM (active)
same,AC50,[2],67.3 µM (active) and 25.7 µM (active)
same,outcome,[2],inactive
same,outcome,[3],inactive
same,AC50,[4],73.3 µM (active) and 84.4 µM (active) and 31.5 µM (active)
same,outcome,[5],inactive
same,outcome,[8],inactive
same,AC50,[7],42.3 µM (active) and 39.2 µM (active)
same,outcome,[7],inactive
same,outcome,[6],inactive
c1ccc(C2CO2)cc1 (stereo unspecified),outcome,[1],inactive
same,outcome,[2],inactive
same,outcome,[4],inactive
same,outcome,[5],inactive
CN(C)c1ccccc1,outcome,[1],inactive
same,outcome,[2],inactive
same,outcome,[3],inactive
same,outcome,[4],inactive
same,outcome,[9],inactive
N#CC(Br)(Br)C(N)=O,outcome,[1],inactive
same,outcome,[2],inactive
same,outcome,[4],inactive
same,outcome,[5],inactive
COc1cc(C=O)cc2c1[C@H](COC(N)=O)[C@]1(OC(C)=O)ON2C[C@H]2[C@@H]1N2C(C)=O,AC50,[1],60.4 µM (active)
same,AC50,[2],0.146 µM (active)
same,outcome,[3],inactive
same,AC50,[4],33.4 µM (active)
same,outcome,[9],inactive
same,outcome,[7],inactive
O=C(N[C@H](c1ccccc1)[C@@H]1CN2CCC1CC2)c1c(Cl)ccc(C(F)(F)F)c1Cl,outcome,[1],inactive
same,outcome,[2],inactive
same,outcome,[3],inactive
same,outcome,[4],inactive
same,outcome,[8],inactive
Cc1ccc([N+](=O)[O-])cc1,outcome,[1],inactive
same,outcome,[2],inactive
same,outcome,[4],inactive
[O-][Cl+]O,outcome,[1],inactive
same,outcome,[2],inactive
same,outcome,[3],inactive
same,outcome,[4],inactive
same,outcome,[5],inactive
same,outcome,[9],inactive
same,outcome,[7],inactive
Cc1cc(N=Nc2ccccc2C)ccc1N,outcome,[1],inactive
same,AC50,[2],22.9 µM (active)
same,outcome,[3],inactive
same,AC50,[4],19.3 µM (active)
same,outcome,[5],inactive
same,outcome,[8],inactive
same,outcome,[7],inactive
same,outcome,[6],inactive
ClC1=C(Cl)[C@]2(Cl)[C@H]3[C@H]([C@@H]4C=C[C@H]3C4)[C@@]1(Cl)C2(Cl)Cl,outcome,[1],inactive
same,AC50,[2],11.7 µM (active)
same,AC50,[4],33.4 µM (active)
same,outcome,[5],inactive
CS(=O)(=O)NC(=O)c1cc(Oc2ccc(C(F)(F)F)cc2Cl)ccc1[N+](=O)[O-],outcome,[1],inactive
same,outcome,[2],inactive
same,outcome,[4],inactive
same,outcome,[5],inactive
same,outcome,[9],inactive
Cc1ccc(N=C=O)cc1N=C=O,outcome,[1],inactive
same,outcome,[2],inactive
same,outcome,[4],inactive
O=[N+]([O-])c1ccc(Oc2ccc(Cl)cc2Cl)cc1,AC50,[1],100 µM (active)
same,AC50,[2],27.3 µM (active)
same,outcome,[3],inactive
same,outcome,[4],inactive
same,outcome,[5],inactive
same,outcome,[9],inactive
c1ccc(N=Nc2ccccc2)cc1,outcome,[1],inactive
same,outcome,[2],inactive
same,outcome,[3],inactive
same,outcome,[4],inactive
same,outcome,[9],inactive
Nc1ccc([N+](=O)[O-])cc1,outcome,[1],inactive
same,outcome,[2],inactive
same,outcome,[3],inactive
same,outcome,[4],inactive
same,outcome,[5],inactive
same,outcome,[8],inactive
same,outcome,[7],inactive
same,outcome,[6],inactive
OCCCBr,outcome,[1],inactive
same,outcome,[2],inactive
same,outcome,[3],inactive
same,outcome,[4],inactive
same,outcome,[6],inactive
c1ccc(NNc2ccccc2)cc1,outcome,[1],inactive
same,outcome,[2],inactive
same,outcome,[4],inactive
same,outcome,[5],inactive
Clc1ccc(C(c2ccc(Cl)cc2)C(Cl)(Cl)Cl)cc1,outcome,[1],inactive
same,outcome,[2],inactive
same,outcome,[3],inactive
same,outcome,[4],inactive
same,outcome,[5],inactive
same,outcome,[9],inactive
same,outcome,[6],inactive
Nc1cc(Cl)cc(C(=O)O)c1Cl,outcome,[1],inactive
same,outcome,[2],inactive
same,outcome,[3],inactive
same,outcome,[4],inactive
Oc1ccc2ccc3cccc4ccc1c2c34,outcome,[1],inactive
same,outcome,[2],inactive
same,outcome,[4],inactive
same,outcome,[5],inactive
O=P(OCCCl)(OCCCl)OCCCl,outcome,[1],inactive
same,outcome,[2],inactive
same,outcome,[3],inactive
same,outcome,[4],inactive
same,outcome,[5],inactive
same,outcome,[9],inactive
same,outcome,[8],inactive
same,outcome,[6],inactive
Clc1ccc(Cl)c(Cl)c1,outcome,[1],inactive
same,outcome,[2],inactive
same,outcome,[3],inactive
same,outcome,[4],inactive
same,outcome,[9],inactive
same,outcome,[6],inactive
Clc1ccccc1Cl,outcome,[1],inactive
same,outcome,[2],inactive
same,outcome,[4],inactive
CC(C)(C)C(O)(CCc1ccc(Cl)cc1)Cn1cncn1 (stereo unspecified),outcome,[10],inactive
Nc1ccc(Oc2ccc(N)cc2)cc1,outcome,[3],inactive
